# Test results published in PubChem BioAssay AID2639 (National Center for Advancing Translational Sciences (NCATS), 2010).
# The source made the active and inactive calls. Calls follow the shape of the full dose curve.
# Assay: Platelet Aggregation Secondary Assay for Inhibitors of Platelet Integrin alphallb-beta3
# Settings: platelet-rich plasma, ADP-induced aggregation, absorbance 563 nm
# Source text: NIH Molecular Libraries Probe Production Network [MLPCN] NIH Chemical Genomics Center [NCGC] MLPCN Grant: 1 R03 MH083257-01 Assay Provider: Barry Coller, Rockefeller University NCGC Assay Overview: The alphaIIbbeta3 receptor plays a vital role in hemostasis and thrombosis, where receptor deficiency causes the hemorrhagic disorder, Glanzmann thrombasthenia, and uncontrolled receptor activation causes thrombosis and blood vessel occlusion. Small molecule inhibitors of alphaIIbbeta3, tirofiban and eptifibatide, have undesirable side effects thought to arise from conformational changes in alphaIIbbeta3. These changes transiently activate the receptor to cause spontaneous platelet aggregation and thrombus formation. […] This secondary assay measures platelet aggregation (Blue et al., 2008). Platelets are induced to aggregate and aggregation is tracked by the change in absorbance over time. Inhibitors of alphaIIbbeta3 block platelet aggregation and decrease the rate of change in absorbance.
# NCGC Assay Protocol Summary: Untreated 96-well polystyrene plates (Nunc, Rochester, NY) were blocked for at least 1 hour with HBMT (138 mM NaCl, 12 mM NaHCO3, 10 mM HEPES, 2.7 mM KCl, 0.4 mM NaH2PO4, 0.1% glucose, 0.35% BSA, pH 7.4). Compounds (33 uL in HBMT) and citrated platelet-rich plasma (67 uL) were added to the wells. After plates equilibrated at 37 C in the plate reader (SpectraMax; Molecular Devices, Sunnyvale, CA) for 10 minutes, aggregation was initiated by adding ADP (5 uM final concentration; Chrono-Log Corp, Havertown, PA). Absorbance (Abs) was measured at 563 nm every 10 seconds with 3 seconds of shaking between determinations for 8 minutes. Reference Blue R, Murcia M, Karan C, Jirouskova M, and Coller BS. Application of high-throughput screening to identify a novel alphaIIb-specific small- molecule inhibitor of alphaIIbbeta3-mediated platelet interaction with fibrinogen. Blood. 2008, 111(3):1248-56
Structure (SMILES),outcome,Potency
CC(C)(C)c1nn2c(=O)cc(N3CCNCC3)nc2s1,inactive,–
CNCC(=O)Nc1cccc(-c2nn3c(=O)cc(N4CCNCC4)nc3s2)c1,inactive,–
O=c1cc(N2CCNCC2)nc2sc(-c3cccc(-c4ccnc(F)c4)c3)nn12,–,8.4 µM (active)
O=C(Nc1cccc(-c2nn3c(=O)cc(N4CCNCC4)nc3s2)c1)c1ccncc1,–,1.5 µM (active)
C[C@H](N)C(=O)Nc1cccc(-c2nn3c(=O)cc(N4CCNCC4)nc3s2)c1,–,0.916 µM (active)
NCC(=O)Nc1cccc(-c2nn3c(=O)cc(N4CCNCC4)nc3s2)c1,–,0.163 µM (active)
O=C(O)c1ccc(-c2nn3c(=O)cc(N4CCNCC4)nc3s2)cc1,–,5.4 µM (active)
Nc1ccc(-c2cccc(-c3nn4c(=O)cc(N5CCNCC5)nc4s3)c2)cc1,–,1.9 µM (active)
CCc1nn2c(=O)cc(N3C(C)CNCC3C)nc2s1 (stereo unspecified),inactive,–
O=C(Nc1cccc(-c2nn3c(=O)cc(N4CCNCC4)nc3s2)c1)c1ccon1,inactive,–
O=C(O)c1cccc(-c2cccc(-c3nn4c(=O)cc(N5CCNCC5)nc4s3)c2)c1,inactive,–
O=C(O)c1ccc(-c2cccc(-c3nn4c(=O)cc(N5CCNCC5)nc4s3)c2)cc1,–,11.4 µM (active)
CCc1nn2c(=O)cc(NC3CNC3)nc2s1,inactive,–
Cc1noc(C)c1-c1cccc(-c2nn3c(=O)cc(N4CCNCC4)nc3s2)c1,inactive,–
O=c1cc(N2CCNCC2)nc2sc(-c3cccc(-c4ccncc4)c3)nn12,–,8 µM (active)
COCc1nn2c(=O)cc(N3CCNCC3)nc2s1,inactive,–
NC(=O)c1ccc(-c2cccc(-c3nn4c(=O)cc(N5CCNCC5)nc4s3)c2)cc1,–,1.6 µM (active)
O=C(Nc1cccc(-c2nn3c(=O)cc(N4CCNCC4)nc3s2)c1)C1CCNCC1,–,8.6 µM (active)
C[C@@H](N)C(=O)Nc1cccc(-c2nn3c(=O)cc(N4CCNCC4)nc3s2)c1,–,5.9 µM (active)
CCc1nn2c(=O)cc(-c3ccncc3)nc2s1,inactive,–
O=c1cc(N2CCNCC2)nc2sc(-c3ccncc3)nn12,–,3.1 µM (active)
O=c1cc(N2CCNCC2)nc2sc(Cc3ccccc3)nn12,–,13.9 µM (active)
Nc1ncc(-c2cccc(-c3nn4c(=O)cc(N5CCNCC5)nc4s3)c2)cn1,–,10.1 µM (active)
O=C(O)CNc1cccc(-c2nn3c(=O)cc(N4CCNCC4)nc3s2)c1,–,12.7 µM (active)
NCCC(=O)Nc1cccc(-c2nn3c(=O)cc(N4CCNCC4)nc3s2)c1,–,1.6 µM (active)
O=C(O)c1cc(-c2cccc(-c3nn4c(=O)cc(N5CCNCC5)nc4s3)c2)cs1,inactive,–
